According to PubChem BioAssay (NCATS):
“And” between values parts separate entries of the source, which are not always exact repeats. Equal values may be shown once. Records with an inconclusive call do not appear. Values without a mark were called inactive. The source made the active and inactive calls. Unless noted, the call rests on the fitted dose curve.

Assay: qHTS assay for small molecule activators of the nuclear factor-kappa B (NF-kB) signaling pathway (AID 651749; active means well fitted activation curve with a large enough effect in the signal ratio; the % refers to the signal ratio; further: % of control where 0% means no effect)
Details: NF-kB-bla ME-180 cells, beta-lactamase FRET ratio, 16 h; active compounds read high
In short: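 NF-kB-bla ME-180 cells carrying a beta-lactamase reporter under an NF-kB response element, 2,000 cells/well, exposed to compound for 16 hr at 37C; FRET-based beta-lactamase fluorescence read-out of pathway activation.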

Structure (SMILES) | activation
OCc1c[nH]c2ccccc12 | -1.28%
c1ccc2occc2c1 | -0.808% and 0.0616% and -0.684%
O=C(NO)c1ccccc1 | 0.132%
CC(=O)OC/C=C(C)/C=C/C=C(C)/C=C/C1=C(C)CCCC1(C)C | -1.82% and 0.334%
Cc1ccc(O)cc1 | -0.225%
COc1cc(C=O)ccc1O | -1.8% and -1.55%
CCCC(=O)c1cc(O)c(O)cc1O | 0.282%
CC(C)(c1ccc(O)cc1)c1ccc(O)cc1 | -0.409% and -2.36% and -2.41%
COC(=O)c1c(Cl)c(Cl)c(C(=O)OC)c(Cl)c1Cl | 0.623%
CC(C)C(C)(C)C(C)(C)C(C)(C)S | -1.05% and -0.196%
Brc1ccccc1-c1ccccc1 | -0.27%
CC(C)(C)c1ccc(O)c(O)c1 | -0.887% and -1.66%
Nc1cccc2c(N)cccc12 | -0.416% and 0.0033%

Assay: qHTS assay for small molecule disruptors of the mitochondrial membrane potential - 1 hr assay (AID 651754); further: nearly all actives have a fitted effect of over 35% in size; further: potency means the concentration at half of the fitted maximal effect; on ratio change, negative = depolarisation: on the % scale 0 is the no-effect control and ±100 the full control effect
Details: series mostly up to 92.2 µM; ratio change, negative = depolarisation: at the top concentration
In short: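 HepG2, 2,000 cells/well, overnight attachment; cpd or DMSO 1 hr, 37C/5% CO2; Mito-MPS dye 30 min, 37C; fluorescence monomer (490/535) and aggregate (540/590).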

Structure (SMILES) | ratio change, negative = depolarisation | Potency
OCc1c[nH]c2ccccc12 | 0.448% | 
c1ccc2occc2c1 | 1.51% | 
CCCCC(CC)COC(=O)c1ccccc1C(=O)O (stereo not drawn) | -5.89% | 
CCCCCCCCCCCCCCCC[n+]1ccccc1 | 7.3% | 
CC(=O)OC/C=C(C)/C=C/C=C(C)/C=C/C1=C(C)CCCC1(C)C | 6.64% | 
Cc1ccc(O)cc1 | -1.68% | 
O=C(c1ccccc1)c1ccccc1 | 9.14% | 
Nc1c2ccccc2nc2ccccc12 |  | 9.44 µM (active)
Brc1ccccc1-c1ccccc1 | -2.66% | 
CC(C)(C)c1ccc(O)c(O)c1 |  | 37.6 µM (active)
